Assay results as given in PubChem BioAssay (NCATS).
Records with an inconclusive call do not appear. The source made the active and inactive calls. Unless noted, calls come from the whole dose curve; as a rule, active = well fitted curve in the direction sought with a large enough effect; inconclusive = small, poorly fitted or top-dose-only effect, or another doubt; inactive = no such curve, though single readings can be large; an effect the other way counts as inactive or inconclusive.

Columns and labels:
[1] = molecular target: DNA repair nuclease/redox regulator APEX1 (Homo sapiens) (UniProt P27695); experiment: qHTS Validation Assay for Inhibitors of the Human Apurinic/apyrimidinic Endonuclease 1 (APE1) (AID 1705;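 note: TAMRA fluorescence gain over two minutes as APE1 cuts a quenched THF abasic duplex; series mostly up to about 57 µM; % is set by controls: 0 for no effect and ±100 for the full control effect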)
Chain of DNA repair nuclease/redox regulator APEX1 (Homo sapiens) (P27695 whole entry, looked up): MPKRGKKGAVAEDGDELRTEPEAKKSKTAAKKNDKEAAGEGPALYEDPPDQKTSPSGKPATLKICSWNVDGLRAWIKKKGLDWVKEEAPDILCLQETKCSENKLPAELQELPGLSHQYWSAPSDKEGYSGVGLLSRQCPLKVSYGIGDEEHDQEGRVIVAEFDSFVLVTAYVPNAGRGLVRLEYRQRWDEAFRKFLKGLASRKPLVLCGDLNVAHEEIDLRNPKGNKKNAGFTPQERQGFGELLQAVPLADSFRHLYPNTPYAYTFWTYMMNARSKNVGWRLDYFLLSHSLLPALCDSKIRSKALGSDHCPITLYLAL
How it was run: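 Activity read as rising fluorescence (598 nm emission, 525 nm excitation) from incision of a TAMRA/BHQ-2 duplex carrying a THF abasic site (50 nM). Compound and enzyme sat 15 min at RT before substrate start; signal change between first and third 60-s reads.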

[2] = Counterscreen for APE1 Inhibitors: Fluorescent Dye Displacement Validation Assay (AID 1707);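 note: plate controls were ThO with dsDNA and no compound for no effect and ThO without dsDNA for full effect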
How it was run: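 Counterscreen flags promiscuous DNA binders: compounds displacing ThO from duplex DNA (abasic THF site, 50 nM) reduce 540 nm emission (480 nm excitation). ThO 250 nM final; Tris-HCl pH 7.5 with NaCl, MgCl2 and Tween-20.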

[3] = qHTS for differential inhibitors of proliferation of Plasmodium falciparum line GB4 (AID 1816); details: Potency: Plasmodium falciparum GB4 proliferation inhibition;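 note: parasite growth measured after 72 h incubation; 0% = vehicle DMSO and -100% = reference inhibitor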
[4] = qHTS for differential inhibitors of proliferation of Plasmodium falciparum line 3D7 (AID 1876);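 note: parasite growth measured after three days of culture; 0% = vehicle wells and -100% = reference inhibitor wells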
[5] = qHTS for differential inhibitors of proliferation of Plasmodium falciparum line D10 (AID 1877);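 note: parasites grown with compound for 72 h before DNA staining; plate controls were vehicle wells for no effect and reference inhibitor wells for full effect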
[6] = qHTS for differential inhibitors of proliferation of Plasmodium falciparum line Dd2 (AID 1882); details: Potency: Plasmodium falciparum Dd2 proliferation inhibition;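 note: series mostly up to about 29 µM; compound exposure of 72 h on infected erythrocytes; plate controls were DMSO vehicle for no effect and 0.29 µM artemisinin for full effect; nearly all actives have a fitted effect of over 65% in size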
How it was run: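 RBC culture, 0.3% parasitemia / 2.5% Hct final; cpd added by pin tool in DMSO; 72 h, 37 C, 5% CO2; lysis buffer + SYBR Green I, o/n RT dark; FI 485/535; norm. to artemisinin 0.29 uM and DMSO.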

[7] = qHTS for differential inhibitors of proliferation of Plasmodium falciparum line HB3 (AID 1886); details: Potency: Plasmodium falciparum HB3 proliferation inhibition;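 note: parasites grown with compound for 72 h before SYBR Green readout; plate controls were vehicle for no effect and reference inhibitor for full effect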
[8] = molecular target: Ferritin light chain (Equus caballus) (UniProt P02791); experiment: qHTS Validation Assay for Identification of Novel General Anesthetics (AID 2323); note: series mostly up to about 77 µM; % is set by controls: 0 for no effect and ±100 for the full control effect
Chain of Ferritin light chain (Equus caballus) (P02791 2-175 limits assumed): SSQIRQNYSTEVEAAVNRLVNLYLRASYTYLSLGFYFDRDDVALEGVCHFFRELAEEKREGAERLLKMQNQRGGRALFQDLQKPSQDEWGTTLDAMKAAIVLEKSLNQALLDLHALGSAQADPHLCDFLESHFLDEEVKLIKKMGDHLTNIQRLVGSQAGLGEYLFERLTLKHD
How it was run: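 Competitive displacement of the profluorescent anesthetic 1-AMA (50% saturated, PBS) from 10 uM apoferritin, 10 min, room temperature. Activity is normalized 380/535 nm fluorescence; concentration-response fitted with a four-parameter Hill equation.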

[9] = molecular target: ATP-dependent DNA helicase Q1 (Homo sapiens) (UniProt P46063); experiment: qHTS Validation Assay for Inhibitors of RecQ-Like Dna Helicase 1 (RECQ1) (AID 2353);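 note: plate controls were DMSO vehicle for no effect and enzyme-free control for full effect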
Chain of ATP-dependent DNA helicase Q1 (Homo sapiens) (P46063 whole entry, looked up): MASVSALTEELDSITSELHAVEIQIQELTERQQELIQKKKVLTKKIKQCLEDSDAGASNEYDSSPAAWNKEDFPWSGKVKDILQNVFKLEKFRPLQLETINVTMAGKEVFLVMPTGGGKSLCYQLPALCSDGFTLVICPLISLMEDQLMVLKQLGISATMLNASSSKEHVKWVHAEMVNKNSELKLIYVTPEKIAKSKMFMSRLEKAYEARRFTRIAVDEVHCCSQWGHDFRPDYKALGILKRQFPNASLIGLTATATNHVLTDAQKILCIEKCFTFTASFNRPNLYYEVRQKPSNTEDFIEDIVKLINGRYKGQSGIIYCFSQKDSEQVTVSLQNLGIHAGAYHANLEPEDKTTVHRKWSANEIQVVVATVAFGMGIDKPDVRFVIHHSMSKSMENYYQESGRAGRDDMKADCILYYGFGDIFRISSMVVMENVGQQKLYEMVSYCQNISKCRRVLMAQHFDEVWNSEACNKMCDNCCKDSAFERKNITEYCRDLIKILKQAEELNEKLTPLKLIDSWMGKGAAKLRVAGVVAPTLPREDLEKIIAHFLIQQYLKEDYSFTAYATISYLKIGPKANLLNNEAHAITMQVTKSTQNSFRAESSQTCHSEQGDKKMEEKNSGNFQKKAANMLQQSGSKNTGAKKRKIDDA
How it was run: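 RECQ1T1 50 nM; forked duplex (20 bp + 30-nt ss tails) 200 nM, ATP 2 mM final; pH 8.0, 2 mM MgCl2, 2.5 ug/ml poly(dI-dC); 15 min compound preincubation; discontinuous kinetic read over 2 h at RT.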

[10] = Quantitative high throughput screen for delayed death inhibitors of the malarial parasite plastid, 96 hour incubation (AID 488745); note: series mostly up to about 29 µM; % is set by controls: 0 for no effect and ±100 for the full control effect; nearly all actives have a fitted effect of over 70% in size
How it was run: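 Two-generation (96 h) exposure of luciferase-reporter P. falciparum in erythrocytes, 2% hematocrit, 0.1% parasitemia final, 37 C, 5% CO2, RPMI 1640 with 0.5% Albumax. Growth inhibition scored by reduced luminescence.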

[11] = molecular target: M-phase phosphoprotein 8 (Homo sapiens) (UniProt Q99549); experiment: qHTS Validation Assay for Inhibitors for MPP8 Chromodomain Interactions with Methylated Histone Tails (AID 488949);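 note: AlphaScreen signal from MPP8 chromodomain bound to biotinylated H3K9me3 peptide; top concentration of the series differs between compounds; % is set by controls: 0 for no effect and ±100 for the full control effect; nearly all actives have a fitted effect of over 55% in size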
Chain of M-phase phosphoprotein 8 (Homo sapiens) (Q99549 whole entry, looked up): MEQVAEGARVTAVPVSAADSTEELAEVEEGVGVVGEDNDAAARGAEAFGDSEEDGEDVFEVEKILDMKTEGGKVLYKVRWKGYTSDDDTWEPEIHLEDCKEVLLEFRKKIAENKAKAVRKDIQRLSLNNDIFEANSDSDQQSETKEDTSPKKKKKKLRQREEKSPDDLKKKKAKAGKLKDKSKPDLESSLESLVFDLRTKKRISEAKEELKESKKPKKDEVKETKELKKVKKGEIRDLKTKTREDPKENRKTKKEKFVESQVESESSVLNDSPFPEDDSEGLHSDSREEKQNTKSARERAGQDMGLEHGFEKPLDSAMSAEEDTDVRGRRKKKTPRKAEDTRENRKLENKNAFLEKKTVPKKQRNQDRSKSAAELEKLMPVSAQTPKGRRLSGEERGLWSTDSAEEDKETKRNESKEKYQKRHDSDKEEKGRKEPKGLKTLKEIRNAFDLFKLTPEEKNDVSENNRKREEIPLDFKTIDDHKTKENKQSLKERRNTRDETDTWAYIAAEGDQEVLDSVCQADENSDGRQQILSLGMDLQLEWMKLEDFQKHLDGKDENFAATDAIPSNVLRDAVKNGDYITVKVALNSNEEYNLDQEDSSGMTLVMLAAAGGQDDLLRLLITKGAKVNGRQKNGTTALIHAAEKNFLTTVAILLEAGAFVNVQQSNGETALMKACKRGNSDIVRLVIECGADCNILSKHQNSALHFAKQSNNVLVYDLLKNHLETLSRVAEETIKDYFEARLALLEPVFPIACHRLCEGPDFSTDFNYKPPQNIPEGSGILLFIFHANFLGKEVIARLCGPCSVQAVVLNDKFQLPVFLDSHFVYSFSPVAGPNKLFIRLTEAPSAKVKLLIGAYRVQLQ
How it was run: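 AlphaScreen proximity signal from streptavidin donor and Ni-chelate acceptor beads (10 ug/mL each) reported binding of MPP8 to trimethyl-K9 H3(1-18) peptide, both at 50 nM. The complex formed 30 min before a 30 min compound exposure at room temperature, in PBS pH 7.4.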

[12] = molecular target: Thyrotropin receptor (Homo sapiens) (UniProt P16473); experiment: qHTS Assay for Antagonists of the Thyroid Stimulating Hormone Receptor (AID 488980); note: series mostly up to about 58 µM; 0% is about no effect
Chain of Thyrotropin receptor (Homo sapiens) (P16473 whole entry, looked up): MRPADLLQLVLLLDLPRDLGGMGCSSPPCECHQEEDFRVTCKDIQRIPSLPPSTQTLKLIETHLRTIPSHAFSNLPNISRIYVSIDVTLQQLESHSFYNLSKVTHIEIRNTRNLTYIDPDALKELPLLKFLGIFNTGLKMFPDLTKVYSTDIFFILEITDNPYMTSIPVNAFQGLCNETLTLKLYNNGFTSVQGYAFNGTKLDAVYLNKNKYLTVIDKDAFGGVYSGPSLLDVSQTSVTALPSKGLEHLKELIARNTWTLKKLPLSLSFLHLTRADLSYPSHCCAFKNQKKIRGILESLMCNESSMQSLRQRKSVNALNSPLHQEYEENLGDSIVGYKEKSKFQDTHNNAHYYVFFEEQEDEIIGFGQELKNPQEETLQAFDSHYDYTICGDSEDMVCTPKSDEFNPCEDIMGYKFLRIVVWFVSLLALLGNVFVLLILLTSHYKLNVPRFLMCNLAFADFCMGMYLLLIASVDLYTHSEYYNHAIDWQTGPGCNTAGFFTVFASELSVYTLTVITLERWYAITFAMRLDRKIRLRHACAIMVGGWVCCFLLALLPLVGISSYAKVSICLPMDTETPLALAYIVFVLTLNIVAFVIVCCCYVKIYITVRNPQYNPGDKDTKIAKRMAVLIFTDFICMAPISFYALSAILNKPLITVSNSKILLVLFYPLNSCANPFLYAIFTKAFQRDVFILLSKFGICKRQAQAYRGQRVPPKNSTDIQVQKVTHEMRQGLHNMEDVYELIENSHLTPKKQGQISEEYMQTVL
How it was run: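 Inhibition of cAMP raised by EC80 TSH (4 nM final) was read by HTRF, with lysate cAMP competing against cAMP-d2 for cryptate antibody after 30 min at room temperature. The cells were transfected HEK293 held in phosphodiesterase inhibitor RO 20-1724 at 70 uM.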

[13] = molecular target: Thyrotropin-releasing hormone receptor (Homo sapiens) (UniProt P34981); experiment: qHTS for Small Molecule Agonists and Allosteric Enhancers of Human TRH Receptor: Validation Screen for Agonists (AID 493127;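 active = calcium activation more than 3 SD above the typical response in the agonist read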;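 note: intracellular calcium rise by fluo-8 fluorescence before TRH EC20 addition; 0% is about no effect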); details: TRH receptor agonist cell assay; at 2 µM; stronger effect = higher value
Chain of Thyrotropin-releasing hormone receptor (Homo sapiens) (P34981 whole entry, looked up): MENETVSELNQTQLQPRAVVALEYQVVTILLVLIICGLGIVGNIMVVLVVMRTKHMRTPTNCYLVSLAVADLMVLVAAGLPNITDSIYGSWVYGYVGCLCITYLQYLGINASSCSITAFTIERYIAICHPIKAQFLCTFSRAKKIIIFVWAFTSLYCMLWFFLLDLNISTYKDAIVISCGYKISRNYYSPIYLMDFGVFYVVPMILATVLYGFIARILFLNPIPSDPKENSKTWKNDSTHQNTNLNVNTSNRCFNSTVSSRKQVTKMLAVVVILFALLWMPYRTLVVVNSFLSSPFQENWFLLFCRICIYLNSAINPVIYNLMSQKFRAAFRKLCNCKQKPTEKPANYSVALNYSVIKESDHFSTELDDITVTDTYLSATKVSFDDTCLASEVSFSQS
How it was run: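 Kinetic fluorescence assay of agonist-induced calcium release: overnight-plated TRHR cells, room-temperature fluo-8 loading, baseline then compound addition with per-second reads.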

[14] = molecular target: Galactokinase (Homo sapiens) (UniProt P51570); experiment: qHTS Validation Assay for Inhibitors of Human Galactokinase (GALK) (AID 493189); note: 0% is about no effect
Chain of Galactokinase (Homo sapiens) (P51570 whole entry, looked up): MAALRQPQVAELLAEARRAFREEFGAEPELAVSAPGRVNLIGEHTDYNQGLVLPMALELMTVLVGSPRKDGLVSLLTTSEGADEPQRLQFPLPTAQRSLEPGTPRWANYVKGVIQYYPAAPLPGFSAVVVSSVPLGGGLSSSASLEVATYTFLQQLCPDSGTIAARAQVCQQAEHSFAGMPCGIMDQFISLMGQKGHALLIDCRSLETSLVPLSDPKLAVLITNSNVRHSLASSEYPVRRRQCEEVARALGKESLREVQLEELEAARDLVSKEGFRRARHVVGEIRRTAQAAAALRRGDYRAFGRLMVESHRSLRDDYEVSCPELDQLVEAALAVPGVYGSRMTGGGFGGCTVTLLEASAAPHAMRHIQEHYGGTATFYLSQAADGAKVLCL
How it was run: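 Inhibition was measured as remaining ATP, detected by luciferase luminescence after a 1 h room-temperature reaction. Final conditions: 5 nM GALK, 100 uM galactose, 35 uM ATP, pH 8.0 HEPES buffer.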

[15] = Validation screen for small molecules that induce DNA re-replication in SW480 colon adenocarcinoma cells (AID 504364); note: 0% is about no effect
How it was run: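 Hoechst-stained SW480 nuclei, imaged at 405 nm excitation after 48 hr compound exposure, were counted for elevated DNA content as the re-replication signal.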

[16] = molecular target: Voltage-gated inwardly rectifying potassium channel KCNH2 (Homo sapiens) (UniProt Q12809); experiment: qHTS Assay for Small Molecule Inhibitors of the Human hERG Channel Activity (AID 588834);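 note: top concentration of the series differs between compounds; % is set by controls: 0 for no effect and ±100 for the full control effect; lower thallium flux fluorescence means stronger hERG block; nearly all actives have a fitted effect of over 50% in size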
Chain of Voltage-gated inwardly rectifying potassium channel KCNH2 (Homo sapiens) (Q12809 whole entry, looked up): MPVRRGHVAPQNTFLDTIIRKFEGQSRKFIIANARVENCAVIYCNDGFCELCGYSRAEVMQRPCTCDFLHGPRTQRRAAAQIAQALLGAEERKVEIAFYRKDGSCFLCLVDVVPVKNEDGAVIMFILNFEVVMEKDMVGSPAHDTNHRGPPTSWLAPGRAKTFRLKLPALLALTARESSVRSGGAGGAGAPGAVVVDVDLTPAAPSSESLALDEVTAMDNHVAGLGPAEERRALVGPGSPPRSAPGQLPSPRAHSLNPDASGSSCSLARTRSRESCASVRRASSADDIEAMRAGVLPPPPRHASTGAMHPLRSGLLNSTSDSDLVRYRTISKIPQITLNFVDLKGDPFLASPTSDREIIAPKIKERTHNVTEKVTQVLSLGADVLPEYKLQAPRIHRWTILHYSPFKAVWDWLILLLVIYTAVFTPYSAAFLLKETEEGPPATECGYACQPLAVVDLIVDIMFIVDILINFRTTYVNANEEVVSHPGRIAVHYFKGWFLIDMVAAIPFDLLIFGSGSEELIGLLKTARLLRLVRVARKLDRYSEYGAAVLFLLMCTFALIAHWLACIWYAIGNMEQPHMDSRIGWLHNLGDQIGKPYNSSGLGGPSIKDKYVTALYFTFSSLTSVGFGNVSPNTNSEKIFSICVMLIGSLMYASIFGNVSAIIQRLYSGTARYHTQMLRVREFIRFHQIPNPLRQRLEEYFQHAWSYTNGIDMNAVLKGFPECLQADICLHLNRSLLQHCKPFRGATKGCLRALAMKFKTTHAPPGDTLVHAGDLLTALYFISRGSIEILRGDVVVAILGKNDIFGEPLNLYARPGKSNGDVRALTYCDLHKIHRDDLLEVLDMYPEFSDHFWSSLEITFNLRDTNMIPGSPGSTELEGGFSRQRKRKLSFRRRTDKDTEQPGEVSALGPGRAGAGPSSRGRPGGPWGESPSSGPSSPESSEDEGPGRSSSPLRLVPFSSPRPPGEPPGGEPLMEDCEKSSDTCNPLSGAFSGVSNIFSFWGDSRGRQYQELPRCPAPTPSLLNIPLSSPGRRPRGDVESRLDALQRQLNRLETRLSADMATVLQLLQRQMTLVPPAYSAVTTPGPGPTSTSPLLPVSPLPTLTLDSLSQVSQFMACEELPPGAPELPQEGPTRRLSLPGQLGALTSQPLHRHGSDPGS
How it was run: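 hERG block measured as reduced thallium-dye (FluxOR) fluorescence after stimulation buffer addition, read over 2 min. Cells were hERG-BacMam-transduced U2OS exposed to compound ~10 min […]; concentration-response fitted with Hill equation for AC50.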

[17] = tested on: Zika virus NS2B-NS3 protease; experiment: Primary screen GU AMC qHTS for Zika virus inhibitors (AID 1347154);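 note: 0% = no-inhibitor control and -100% = no-enzyme control; nearly all actives have a fitted effect of over 70% in size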
How it was run: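 Fluorogenic AMC-substrate cleavage by noncovalent NS2B-NS3 protease complex (25 nM, pH 8.0 Tris buffer with Tween 20) followed for 15 minutes at room temperature (~20% conversion). Percent inhibition from ex340/em450 signal change, fitted by 4-parameter Hill equation.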

[18] = Primary qHTS for small molecule stabilizers of the endoplasmic reticulum resident proteome: Secreted ER Calcium Modulated Protein (SERCaMP) assay (AID 1508630); note: % is set by controls: 0 for no effect and ±100 for the full control effect
How it was run: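 The SH-SY5Y reporter protocol was run at 3 concentrations up to 38.3 uM (primary) or 11 concentrations (follow-up): 16 h compound, 100 nM thapsigargin for 4 h, then extracellular luciferase luminescence.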

COc1ccccc1NC(=O)Nc1nc(-c2cccnc2)nc2ccccc12
inactive: Potency [1] | Potency [2] | Potency [3] | Potency [4] | Potency [5] | Potency [6] | Potency [7] | outcome [8] | Potency [9] | Potency [10] | Potency [11] | outcome [12] | activation [13] 0.25% | outcome [14] | outcome [15] | Potency [16] | Potency [17] | Potency [18]
